From PubChem BioAssay
SKKanGAS inh – SKKanGAS growth inhibition. S. pyogenes SKKanGAS, kanamycin growth, BacTiter-Glo, 6 h. AID 1662. 300,000 tested, 1.3% active. inhibition, % at 7.5 µM;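 active = mean replicate score, as percent of positive control median, at least 50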;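 also: strain carries kanamycin resistance gene driven by streptokinase promoter and grows in 40 µg/ml kanamycin; loss of luminescence reflects streptokinase promoter inhibition or plain growth inhibition; 0% = median of DMSO wells and 100% = positive control at its reference dose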
tim23-1 inh – tim23-1 yeast growth inhibition; S. cerevisiae tim23-1 growth, BacTiter-Glo luminescence, 24 h; inhibition, % at 20 µM; 330,000 tested, 1.3% active;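 active = growth inhibition of the mutant yeast at or above 50%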;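 also: temperature-sensitive mutant grown at 25 °C; plate controls were DMSO-treated mutant yeast for no effect and medium wells lacking yeast for full effect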
TIM10 inh – inhibits growth of TIM10 yeast strain; S. cerevisiae TIM10 strain growth, BacTiter-Glo luminescence, 24 h; inhibition, % at 10 µM; 330,000 tested, 1.4% active; AID 463195;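 active = inhibition of 40% or more at the single tested concentration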;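 also: wild-type TIM10 isogenic control strain grown at permissive 25 °C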
tim10-1 inh – growth inhibitors of tim10-1 mutant yeast; S. cerevisiae tim10-1 ts strain growth, BacTiter-Glo, 24 h; inhibition, % at 20 µM; 330,000 tested, 2.2% active; AID 463190;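 active = inhibition of at least 40%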;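 also: mutant grown at 25 °C; 0% = DMSO wells with yeast and 100% = wells holding no yeast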
NLRP3 yeast inh – NALP3 inhibition in yeast. Yeast reconstituted NLRP3/ASC/caspase-1, beta-gal luminescence, 24 h. inhibition, % at 10 µM. 330,000 tested, 0.39% active;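 active = inhibition of 50% or more; inactive = inhibition below 50%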;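 also: plate controls were induced DMSO wells for no effect and uninduced yeast grown without galactose for full effect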
tim23-1 conf – confirmation of tim23-1 mutant yeast growth inhibitors; 4,400 tested, 83% active; AID 463218; S. cerevisiae tim23-1 growth, BacTiter-Glo luminescence, 24 h; shares compounds with tim23-1 inh; inhibition, % at 20 µM;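 active = inhibition above about 39% in either of two replicate wells at 20 µM, limit read from the data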;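 also: temperature-sensitive tim23-1 mutant grown at 25 °C; 0% = DMSO wells with yeast and 100% = medium wells without yeast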
* marks the source's active call; other numbers are inactive results; . = no result shown. Most compounds without a hit are left out; they make up all but 4.6% or so of the library.

SMILES | SKKanGAS inh | tim23-1 inh | TIM10 inh | tim10-1 inh | NLRP3 yeast inh | tim23-1 conf
CC(Sc1nnc(C2CC2)n1C1CC1)C(=O)c1ccc(Br)cc1 (centres undefined) | . | 18 | -4 | 2 | 20 | .
N#C/C(=C\c1cccs1)C(=O)c1ccccc1Cl | 1 | 62* | 19 | 16 | 8 | 57*
O=Cc1cc2cc3c(cc2nc1Cl)OCCO3 | 1 | 73* | 13 | 15 | 2 | 52*
O=C(NCC1COc2ccccc2O1)Nc1ccccc1F (centres undefined) | 3 | 29 | 24 | 9 | 25 | .
CN(Cc1ccccc1)C(=O)[C@@H]1CCCN1S(=O)(=O)c1ccc(Cl)cc1 | 1 | 22 | 6 | 22 | 26 | .
NNC(=O)c1oc2nc(-c3ccccc3)cc(-c3ccccc3)c2c1N | 27 | 59* | 23 | 39 | 11 | -19
Brc1ccc(-c2csc(Nc3nc(-c4ccc(Br)cc4)cs3)n2)cc1 | 27 | 53* | 8 | 13 | 6 | 12
CCCCC(=O)NC(c1ccccc1Cl)c1ccc2cccnc2c1O (centres undefined) | 69* | 53* | -47 | -2 | 18 | 49*
COc1ccc(CCC(=O)Nc2cccc(Cl)c2)cc1 | 10 | 59* | 33 | 11 | 29 | 65*
O=C(COC(=O)c1ccc(O)cc1O)NC12CC3CC(CC(C3)C1)C2 | . | 38 | 19 | 11 | 11 | .
Cc1ccc(S(=O)(=O)NC(=O)Nc2cc(C)ccc2F)cc1 | -2 | -1 | -4 | 9 | -2 | .
CC(C)(C)OC(=O)C[C@H]1C/C=C\C[C@@H](CC(=O)N(CCO)Cc2ccccc2)C(=O)NC[C@@H](c2ccccc2)OC1=O | . | 8 | 5 | -2 | 23 | .
CC(=O)Nc1ccc(C2CC(c3ccc(Cl)cc3)=NN2c2ccccc2)cc1 (centres undefined) | 26 | 63* | 23 | 38 | -11 | 42*
OC[C@@H]1[C@@H](c2ccc(Cl)cc2)C(c2ccc(F)cc2)=NN1c1ccccc1 | . | 56* | 17 | 34 | . | 36
CCOc1ccc(CCNC(=O)CCCn2c(=O)c3cccn3c3cccnc32)cc1OCC | -3 | 7 | -4 | 6 | 14 | .
O=C(NC(=S)NC(=O)c1ccccc1F)c1ccccc1F | 9 | 54* | 25 | 5 | 11 | 48*
O=C(C[C@@H]1C/C=C\CC[C@@H](Cc2ccc(F)cc2)C(=O)OC[C@@H](Cc2ccccc2)NC1=O)NCCO | . | -3 | 5 | -3 | 5 | .
COc1ccc(/C=C2\SC(=S)N(CCCC(=O)N3CCOCC3)C2=O)cc1 | 4 | 34 | 8 | 25 | 14 | .
FC(F)(F)c1nnc(Nc2ccc(Cl)cc2)s1 | -1 | 20 | -9 | 26 | -10 | .
O=C(CN1CCc2cc3c(cc2C1)OCCCO3)Nc1cccc(Br)c1 | 1 | 60* | -1 | 39 | 3 | 74*
COc1ccccc1NC(=O)c1csc2c1CCCC2 | -1 | 39 | 12 | 14 | 34 | .
CCCCC(=O)NC(c1ccccc1)c1ccc2cccnc2c1O (centres undefined) | 16 | 66* | 7 | 11 | 8 | 58*
Cc1cc(C(=O)N/N=C\c2cc(C(C)(C)C)ccc2O)n[nH]1 | 3 | 56* | 21 | 33 | 19 | 55*
Cn1c(SCc2ccc(Br)cc2)nnc1-c1ccccn1 | 0 | 52* | 13 | 25 | 32 | 11
Clc1ccc(-c2[nH]ncc2N=Nc2ccccc2)cc1 | 22 | 68* | 38 | 30 | 28 | -2
CCOc1ccccc1N1CCN(C(=S)NC(=O)C23CC4CC(CC(C4)C2)C3)CC1 | 3 | 51* | 35 | 34 | 12 | 31
Cc1nonc1OCCNCc1c(C(=O)N(C)C)nc2ccc(Cl)cn12 | 1 | 5 | 0 | 9 | 5 | .
Cc1ccccc1-c1nc2sc(C)c(C)c2c(=O)o1 | 7 | 12 | -22 | 3 | 14 | .
COc1ccc(/C=C/C2=Nc3ccccc3NC(C)(C)C2)cc1OC | -9 | 51* | 13 | 19 | -4 | 43*
CC(=O)C1=C(C)Nc2ncnn2C1c1ccccc1 (centres undefined) | 14 | 0 | -26 | -12 | 12 | .
